The source of these data is the supplement of paper PMC11417369.

Over roughly 25,000 sequences, “ln(normalized median fluorescence intensity)” has its median near 9.7; the highest 2% begin near 11. Shown is part of a subset that was picked to be rich in the highest values.

For this test, the system named is PfAP2-HC AP2 domain (GST-tagged). Description: gcPBM binding intensity (ln(normalized median fluorescence intensity)); higher = stronger DNA binding. Summed up:
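Binding intensity values are the highest Masliner-normalised natural-log median intensity among replicate spots of either probe orientation. The binding step lasted 1 h in 1× PBS with 1% milk, 0.2 mg/ml BSA, 0.5% salmon testes DNA and 0.03% Triton X-100, using GST-tagged P. falciparum DNA-binding domains expressed in E. coli on an Agilent 4 × 180k array of primer-extended double-stranded 36-bp intergenic genomic probes plus negative controls. Alexa488 anti-GST antibody and a 488 nm scan detected bound protein.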
As for “GATACCTATAGACACACACACATACCTATATACATA [CACACA_site7586]”, the “gcPBM binding intensity (ln)” value worked out at 10.9.

For the sequence “AAAAAAAAAAAAAAGACACACATATATATATATATA [CACACA_site633]”, the “gcPBM binding intensity (ln)” value turned out to be 9.63. The value for “AACAATGTTGTACATACACACACACTAATAAAAAAT [CACACA_site8758]” was 10.3; that for “ATATGTTACAGACACACACACACATAAAAAAACAAA [CACACA_site3248]” was 11.1; that for “ATGAACATATCAATTCTCAAAATAGGATGAGAGCAT [CACACA_negctrl_site230]” was 9.6. With “TATTATTTGAGTAGTTGTACTCATTAATATATAAAA [XGTACX_site3468]”, the “gcPBM binding intensity (ln)” value was determined as 9.35.

“TTTTTAGAAAGACATGCATGTAATAAAAATAAATAA [TGCATGCA_site685]”: the “gcPBM binding intensity (ln)” value turned out to be 9.82.

On to “GAAATAAATATATATGCATGTACTTTAATATTATTA [TGCATGCA_site904]”, for which the “gcPBM binding intensity (ln)” value was 9.66. “AAAAAAAAAAAAAAAAGTACTAATTGAATATTAAAC [XGTACX_site3383]”: the “gcPBM binding intensity (ln)” value came to 9.44. The value for “GAATATGTTAACATTTGTACATAAAATTTTTTACAA [XGTACX_site2444]” was 9.49; that for “TTATACTGTATAGTCGCACACAAAAATATAAAATAT [CACACA_site3869]” was 9.98; that for TATAAATTAAAATCAGTGCATATTTTGAAAAACCTC was 9.66. Consider “CTCCTTTCAAAAAAATGTACATGTTTACATTTCAAG [XGTACX_site7342]”, for which the “gcPBM binding intensity (ln)” value amounted to 9.55. The value for “TATATACATAGACACCCACACACAAAAAAAAAAAAA [CACACA_site8186]” was 10.2; that for “GGTGATAATAAGCATACACACACACCCAAAAAAAAA [CACACA_site8137]” was 10.2. The value for “TATTACCCATATTATACACACATATATTATATATAT [CACACA_site1567]” was 10.2.

In the case of “ATATTCATTAACCACACACACAAAAAAAATAAAATT [CACACA_site3801]”, the “gcPBM binding intensity (ln)” value was 10.2.

On to “ATAATATATATTAATACACACACACCGATATATATA [CACACA_site9261]”, for which the “gcPBM binding intensity (ln)” value came out at 10.4. The value for “AAAAAATACAGACACACACACACACGCATATAAATA [CACACA_site7644]” was 10.8. Consider “TACACCAAAAAAAAACGTACAAAATCCCACCCAGAC [XGTACX_site4622]”, for which the “gcPBM binding intensity (ln)” value was 11.1.

In the case of “TTATATGTATATATAGTGCAGAACAAAAGATTATAT [GTGCAC_site9599]”, the “gcPBM binding intensity (ln)” value was 9.7. As to “AACAATCAAATAGACACACACACACCCAAACATAAA [CACACA_site2757]”, the “gcPBM binding intensity (ln)” value is 10.6. As for “ACATATACAAAACACACACACAACGTTTTAATAAAT [CACACA_site1979]”, the “gcPBM binding intensity (ln)” value came out at 10.7. For “TATAGAAGCGTTCACACACACACATACATACCCATA [CACACA_site4915]” the value was 11.1; for “CAAAATAATATATATACACACACACCGATATATATA [CACACA_site8082]”, 10.8.

In the case of “AAAAAAAAAAGAACCCGTACATAAATAATATATATA [XGTACX_site164]”, the “gcPBM binding intensity (ln)” value is 9.73. As to “TTAATAACAAAATAAACACACATATATAAATACACA [CACACA_site6849]”, the “gcPBM binding intensity (ln)” value worked out at 10.5. As for “TTAAATAAAAAAATAACACACATATAAATCTATATG [CACACA_site7482]”, the “gcPBM binding intensity (ln)” value was 9.75. For “TATATACACGCACATACACACAAATAAAAAAACACC [CACACA_site7578]” the value was 10.2. For “TATATATATGGACACACACACATATATATATATTTT [CACACA_site5409]” the value was 10.3; for “AATAAGTAACAAAATACACACATATATATAATTATA [CACACA_site1837]”, 10.1. On to “ATGTTAAACAAATCTATACACACGTATATGACAAAA [CACACA_site1783]”, for which the “gcPBM binding intensity (ln)” value turned out to be 9.71. For “AATATTTTGAACAACAGTACTCTTTCTTTCTTTCTT [XGTACX_site7212]” the value was 9.51; for “ATTCATATGAAACACACACACACACCCATAAAAAAA [CACACA_site3246]”, 10.5; for “ATATAGTAAAATTATACACACATGAATTTTCCCATA [CACACA_site3113]”, 9.81. The value for “TTTTGAATATGGATCTTATATATATTAAATAAATAA [CACACA_negctrl_site344]” was 9.09; that for “AATAAAATAAAATACACACATACATACATACAAATG [CACACA_site2438]” was 11.2.

“AAAATACACAGACACACACACATATAAATAAATATT [CACACA_site7871]”: the “gcPBM binding intensity (ln)” value worked out at 10.8. As to “TCAATAAAAAAAAACGCACACACAAATATATTCCAT [CACACA_site1223]”, the “gcPBM binding intensity (ln)” value came out at 11. Regarding “TGCAAGGAAAAACACACACACACATAAATGTATATA [CACACA_site751]”, the “gcPBM binding intensity (ln)” value came to 10.4. For the sequence “ATAATCCTGAAACACACACACACACCCATAAATAAA [CACACA_site481]”, the “gcPBM binding intensity (ln)” value was 11.1.

For “AAATATATTTTTTTTTGTACTCAAAAAGAAAAAAAA [XGTACX_site8540]”, the “gcPBM binding intensity (ln)” value was 9.05. For “TATTGTTGTTCATGTACACACTATAATAAAAGCAAT [CACACA_site6148]”, the “gcPBM binding intensity (ln)” value is 9.62. The value for “GAGATAAAATAAAACACACACATATATTTATATAAC [CACACA_site7098]” was 10.9; that for “TATAAAATACTGTATCGATGGGGGAGGGCGCAGGGG [TGCATGCA_negctrl_site250]” was 10.9.
